The record followed here is PubChem BioAssay (NCI).

Experiment in all cases: NCI-60 one-dose screen, 48 h (100 = growth as untreated, 0 = no growth, -100 = all killed)
Holding throughout (details): 10 µM unless noted

The subject of assay [1] is DU-145 prostate.
In assay [2] the test system is K-562 leukemia.
The test system of assay [3] is MALME-3M melanoma.
Assay [4] deals with MDA-MB-231 breast.
The test system of assay [5] is RXF 393 renal.
Assay [6] concerns SF-268 CNS.
The test system of assay [7] is SF-539 CNS.
Assay [8] relates to UACC-257 melanoma.
The test system of assay [9] is M14 melanoma.
Assay [10] deals with HCT-15 colon.
Assay [11] has as its system HT29 colon.
Assay [12] concerns SNB-75 CNS.
The subject of assay [13] is SNB-19 CNS.
In assay [14] the test system is U251 CNS.
In assay [15] the test system is PC-3 prostate.
Assay [16] has as its system SK-MEL-5 melanoma.
The subject of assay [17] is UACC-62 melanoma.
For assay [18], the system named is LOX IMVI melanoma.
Assay [19] concerns SK-MEL-28 melanoma.

Compounds without any hit were thinned out: in the full panel of roughly 83,000, 20% have a hit.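 Step 1: grow cells in 96-well plates. Step 2: add test compound at a single concentration. Step 3: incubate 48 h. Step 4: record percent growth.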 A number with no mark means an inactive call. Active and inactive are the calls of the source. How the source made its calls: active means growth percent below 10; inactive means the rest.

`O=C1c2ccccc2C2N1CCC1CCc3ccccc3N12` (stereo unspecified): the growth in assay [1] is 117%; in assay [2], 89.4%; in assay [3], 88.9%; in [4], 92.7%; in assay [5] it was 106%; in [6], 111%. Also, the growth in assay [7] was 88.9%; in [8] it was 102%; in assay [9], 97.1%; in assay [10], 94.5%; in assay [11], 100%; in assay [12] it was 94.3%. The growth in assay [13] was 96.2%; in [14] it was 89.7%; in assay [15], 76.3%; in assay [16], 98%; in [17] it was 82.2%; in assay [18], 100%. Also, in assay [19], the growth was 109%.
As for `COc1ccccc1/C=N\NC(=S)Nc1ccc(F)cc1`, the growth in assay [1] is 98.6%; in assay [2] it was 32.3%; in assay [3] it was 65%; in [4], 59.8%; in assay [5], 88.2%; in [6] it was 91.6%. The growth was 73.3% in assay [7]; 77.2% in assay [8]; 48.4% in assay [9]; 50.8% in [10]; 46.9% in [11]; 84.4% in assay [12]. Also, the growth was 89.1% in assay [13]; 62% in [14]; 83% in [15]; 85.1% in [16]; 58.9% in assay [17]; 78.4% in [18]. Moreover, the growth in [19] is 78.3%.
In the case of `N#Cc1c(N)c(C(=O)c2ccc3c(c2)OCCO3)n2c1CCCC2`, the growth in assay [1] is 45.2%; in assay [2] it was 0.198% (active); in assay [3], -8.49% (active); in assay [4], 52.3%; in assay [5], 31.4%; in assay [6] it was 36.9%. Moreover, the growth is 24.2% in assay [7]; 45.9% in assay [8]; 19.4% in [9]; 20.9% in assay [10]; 5.44% (active) in assay [11]; -1.33% (active) in assay [12]. Besides, the growth in assay [13] was 53.7%; in assay [14], 15.4%; in assay [15], 23%; in assay [16], 22.8%; in assay [17] it was 38%; in assay [18], 32.2%. Also, the growth in assay [19] was 44%.
In the case of `CCn1c(CN2CCN(Cc3ccccc3)CC2)nc2cc(NC(=O)c3cccs3)ccc21`, the growth in assay [1] was -57.7% (active); in assay [2], -27.5% (active); in assay [3] it was -72.8% (active); in assay [4], -90.6% (active); in assay [5], -92.4% (active); in assay [6] it was -88.3% (active). Also, the growth in [7] is -69.8% (active); in assay [8] it was -80.1% (active); in assay [9], -64.6% (active); in [10] it was 3.47% (active); in assay [11], -55.6% (active); in [12] it was -96.6% (active). The growth was -41.7% (active) in assay [13]; -91.4% (active) in assay [14]; -51.5% (active) in assay [15]; -98.9% (active) in assay [16]; -92.8% (active) in assay [17]; -89.7% (active) in assay [18]. Moreover, the growth in assay [19] was -91.2% (active).
For `Cc1cc(NC(=O)C2c3ccccc3C(=O)N(CC(C)C)C2c2cccs2)no1` (stereo unspecified), the growth in assay [1] is -9.63% (active); in assay [2] it was 3.46% (active); in assay [3], -62.1% (active); in assay [4] it was -14.2% (active); in assay [5], -88.3% (active); in [6] it was 27.8%. Moreover, the growth in assay [7] is 18.2%; in assay [8], -8.81% (active); in assay [9], 1% (active); in assay [10] it was 7.04% (active); in [11] it was -29.4% (active); in assay [12], 61.4%. In addition, the growth was 81.9% in assay [13]; 21.2% in assay [14]; 9.17% (active) in assay [15]; 14.2% in [16]; -84.5% (active) in assay [17]; -85.3% (active) in assay [18]. The growth in assay [19] was -86.8% (active).
For `CCN(CC)CCC(CNc1ccnc2cc(Cl)ccc12)c1ccc(O)cc1` (stereo unspecified), the growth was 91.4% in assay [1]; 10.6% in assay [2]; 93.5% in assay [3]; 74.1% in assay [4]; 52.5% in assay [5]; 69.5% in assay [6]. Also, the growth in [7] was 88.4%; in assay [8] it was 93.4%; in assay [9] it was 6.04% (active); in assay [10] it was 109%; in assay [11], 29.5%; in [12], 85.7%. For the same molecule, the growth in assay [13] is 103%; in [14] it was 81.3%; in assay [15], 61.1%; in assay [16] it was 91.9%; in assay [17], 103%; in [18] it was 50.4%. In addition, in assay [19], the growth is 107%.
`C/C(=N\NC(=S)Nc1ccccc1)c1ccccn1`: the growth in assay [1] was 57.5%; in assay [2], 23.6%; in assay [3], 31.3%; in assay [4], 30.8%; in assay [5] it was 12.2%; in [6], 43.3%. In addition, the growth in assay [7] is 19.6%; in [8], 17.6%; in assay [9] it was 24.1%; in [10], 28.1%; in [11], 34.4%; in assay [12] it was 79.9%. Also, the growth in [13] was 43.5%; in assay [14], 32.1%; in assay [15], 31.6%; in [16], 16.5%; in assay [17], 16.4%; in assay [18], 37.3%. Moreover, in [19], the growth was 59.8%.
Consider `Cc1nn(-c2ccc(Cl)cc2)c(=O)n1CCN1CCOCC1`, for which the growth in assay [1] was 78.5%; in [2], 70.1%; in [3], 59.1%; in assay [4], 57.3%; in assay [5], 42.1%; in assay [6], 48.4%. In addition, the growth is 67% in [7]; 73.4% in assay [8]; 69.8% in [9]; 74.2% in assay [10]; 104% in assay [11]; 7.65% (active) in assay [12]. Further, the growth was 58.7% in [13]; 42.9% in [14]; 80.8% in [15]; 80.3% in assay [16]; 82.8% in assay [17]; 81.6% in assay [18]. Moreover, the growth in assay [19] is 92.9%.
Turning to `O=S(=O)(NCC[C@@H]1C[C@H]1c1ccc2ccccc2c1)c1ccc(C(F)(F)F)cc1`, the growth in assay [1] is 96.6%; in assay [2] it was 89.2%; in [3] it was 88.5%; in assay [4], 94.6%; in [5], 109%; in assay [6], 89.3%. The growth is 99.9% in [7]; 100% in assay [8]; 96.2% in assay [9]; 93.4% in assay [10]; 92.7% in [11]; 73.6% in [12]. For the same molecule, the growth in assay [13] is 97.3%; in assay [14], 93.5%; in assay [15], 81.7%; in assay [16], 94.5%; in assay [17] it was 78.5%; in assay [18], 97.8%. Besides, in assay [19], the growth is 108%.
